Screening data: PubChem BioAssay, several laboratories
S1P2 blocker: antagonists of human S1P2 receptor. O95136. cell-based S1P2 antagonist assay, inhibition at 5 uM. inhibition, % at 5 µM. hit rate 0.21% among 97,000. AID 736; in the data active means inhibition above about 45%;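 further: CRE beta-lactamase reporter cells expressing human S1P2 stimulated with S1P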
Target sequence (O95136 whole entry, looked up): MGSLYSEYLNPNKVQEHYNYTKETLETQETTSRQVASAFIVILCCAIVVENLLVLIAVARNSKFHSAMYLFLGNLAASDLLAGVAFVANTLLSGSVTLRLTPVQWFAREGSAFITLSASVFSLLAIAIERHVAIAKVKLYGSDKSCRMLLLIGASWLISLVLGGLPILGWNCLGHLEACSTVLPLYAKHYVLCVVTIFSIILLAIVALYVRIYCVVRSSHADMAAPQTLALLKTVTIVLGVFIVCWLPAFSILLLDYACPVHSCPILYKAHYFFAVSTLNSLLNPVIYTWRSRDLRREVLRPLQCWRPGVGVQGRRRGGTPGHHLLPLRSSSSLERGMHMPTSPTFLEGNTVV
S1P2 ag: agonists of human S1P2 receptor; S1P2-expressing cell line, agonist reporter read-out; activation, % at 4.5 µM; O95136; AID 729; hit rate 0.46% among 97,000; in the data active means activation above about 16%
GALR2 blocker: blocks the human galanin receptor 2; O43603; GALR2-expressing cells, antagonist mode; inhibition, % at 4 µM; hit rate 0.39% among 140,000; AID 828; in the data active means inhibition above about 27%;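 further: cells stimulated with galanin 1-16 at roughly its EC80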
LYP inh 2: blocks human PTPN22 phosphatase activity. Q9Y2R2. recombinant LYP catalytic domain, DiFMUP fluorescence. inhibition, % at 2 µM. hit rate 0.21% among 96,000. AID 640;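 active means inhibition at 2 µM at or above a set limit, the screen mean plus 3 SD, cut at about 24% in these data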
GALR2 agonist: GALR2 (human) receptor agonism; GALR2-expressing cells, agonist activation read-out; activation, % (test concentration not listed); hit rate 0.48% among 140,000; AID 803; in the data active means activation above about 5%, passing the limit was not always enough
PTPN22 act: activators of human LYP (PTPN22) phosphatase. recombinant LYP, DiFMUP fluorescence; 0 = plate median, 100 = signal doubled. activation, % at 2 µM. hit rate 0.11% among 96,000. Q9Y2R2. AID 697;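 active means activation at 2 µM above a set limit, the mean plus 5 SD, cut at about 37% in these data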
Large screens that a line does not name were inactive. This is a sample that favours compounds with a hit; in the whole collection about 1.3% have one here.

Cc1cc(C(C)(C)C)cc(C)c1COC(=O)C1CCC(=O)N1 (stereo not given)	LYP inh 2 27
O=C1SC(c2ccccc2)=N/C1=C/c1ccco1	S1P2 ag 59
N#Cc1cc(-c2ccc(Cl)cc2)cnc1Sc1ccc(F)cc1	none (no result: LYP inh 2, PTPN22 act)
COc1ccc(C(=O)Nc2cc(OC)ccc2OC)cc1	none
CCN(C(=O)c1ccc(C(C)(C)C)cc1)c1nnc(Cn2nnc3ccccc32)s1	S1P2 blocker 87
Cn1c(=O)c2c(SCc3cccnc3)nc(C3CC3)nc2n(C)c1=O	none
CCc1nc(SCc2cccnc2)c2c(=O)n(C)c(=O)n(C)c2n1	S1P2 ag 17 (no result: LYP inh 2, PTPN22 act)
Cc1cc(=O)oc2cc3c(cc12)OCCO3	none (no result: S1P2 blocker, S1P2 ag, LYP inh 2, PTPN22 act)
N#Cc1c(NC(=O)C2CC(c3ccccc3O)=NO2)sc2c1CCC2 (stereo not given)	none (no result: S1P2 blocker, S1P2 ag, LYP inh 2, PTPN22 act)
CCc1nccn1S(=O)(=O)c1cc(C)c(OC)cc1C	S1P2 ag 16
S=C(Nc1ccccc1Cl)N1CCOCC1	none (no result: S1P2 blocker, S1P2 ag, LYP inh 2, PTPN22 act)
Nc1ccccc1-c1nnc(SCc2ccccc2Cl)[nH]c1=O	none
Nc1nc(Br)c2c(F)cccc2c1-c1ccc(F)cc1	S1P2 ag 22
O=C(CCn1cnc2ccccc2c1=O)Nc1nc(-c2ccc(Br)cc2)cs1	GALR2 agonist 7.9 (no result: S1P2 blocker, S1P2 ag, LYP inh 2, PTPN22 act)
COc1cc2c(cc1OC)-c1cc(OCc3ccccc3Cl)nc(=O)n1CC2	S1P2 ag 29
O=C(NCCc1ccccc1)C(=O)N/N=C/c1ccc2c(c1)OCO2	none
O=C(CN1C(=O)NC2(CCCCC2)C1=O)Nc1ccccc1Cl	none (no result: S1P2 blocker, S1P2 ag, LYP inh 2, PTPN22 act)
CCc1cc(=O)oc2c(CN3CCCC3)c(O)c(Cl)cc12	none
Cc1ccc(CSc2nnc(-c3ccccc3N)c(=O)[nH]2)cc1	LYP inh 2 29
Cc1cc(Br)ccc1OCCCCNCCO	S1P2 ag 69
O=C(Nc1cccc(-c2nnc(-c3ccccc3)o2)c1)c1ccc(Br)o1	none
Cn1c(SCc2c(Cl)cccc2Cl)nc(C(F)(F)F)cc1=O	none
COc1cc2c(cc1OC)C(CC#N)=NC(C)(C)C2	S1P2 ag 18
O=C(Nc1ccc(F)cc1)c1sc2cc(C(F)(F)F)cnc2c1-c1cccs1	S1P2 blocker 84
Cc1ccc(NC(=O)CCC(=O)NNC(=O)COc2ccccc2)c(C)c1	none (no result: S1P2 blocker, S1P2 ag, LYP inh 2, PTPN22 act)
Cc1ccc(C(=O)n2nc(-c3ccco3)nc2N)cc1	LYP inh 2 29
COc1ccc(/C=C2/SC(=O)N(NS(=O)(=O)c3ccccc3)C2=S)cc1OC	none
Nc1nc(Br)c2c(F)cccc2c1-c1ccccc1	none
COC(=O)c1ccc2c(c1)C(C)(C)C(/C=C/c1ccc(OC)c(OC)c1OC)=[N+]2C	S1P2 blocker 48
O=C(Nc1ccc2oc(-c3ccc(Cl)c(Cl)c3)nc2c1)c1ncn[nH]1	LYP inh 2 40
COC(=O)c1ccc2c(c1)C(C)(C)C(/C=C/c1ccc(O)cc1)=[N+]2C	GALR2 agonist 6.8
N#C/C(=C\c1c[nH]c2ccccc12)C(=O)Nc1ncc(Cc2ccc(Cl)cc2Cl)s1	GALR2 agonist 6.4 (no result: S1P2 blocker, S1P2 ag, LYP inh 2, PTPN22 act)
OC(CNCc1ccco1)Cn1c2ccc(Br)cc2c2cc(Br)ccc21 (stereo not given)	none
COc1cc2c(cc1OC)-c1cc(NC3CCCC3)nc(=O)n1CC2	S1P2 ag 24
O=c1c2ccccc2[nH]c2ccccc12	GALR2 agonist 5.6 (no result: S1P2 blocker, S1P2 ag, LYP inh 2, PTPN22 act)
Cc1ccc(S(=O)(=O)Cn2nnnc2C(c2ccccc2)N2CCN(c3ncccn3)CC2)cc1 (stereo not given)	none
Cc1cc(=O)oc2cc3c(cc12)OCCN3	S1P2 ag 46, GALR2 agonist 10
CCOC(=O)C(NCc1ccco1)(NC(=O)c1ccccc1)C(F)(F)F (stereo not given)	none
CNc1nc(OCC(F)(F)F)nc(N2CCN(C34CC5CC(CC(C5)C3)C4)CC2)n1	none
O=C(OCCN1C(=O)c2ccccc2C1=O)c1cc(S(=O)(=O)N2CCOCC2)ccc1F	S1P2 ag 18
COC(=O)CN1C(=O)C2(OCCCO2)c2ccccc21	none
O=C(N/N=C\c1cc(Br)ccc1O)c1ccc(S(=O)(=O)N2CCCCC2)cc1	GALR2 agonist 6.1 (no result: S1P2 blocker, S1P2 ag, LYP inh 2, PTPN22 act)
CC1(C)Cc2c(c(N3CCOCC3)nc3sc4c(NCc5ccccc5)nnnc4c23)CS1	none
COC(=O)c1ccc(NC(=O)CN(c2ccc(C)cc2)S(=O)(=O)c2c(C)nn(C)c2C)cc1	none
O=C(Nc1ccc2oc(-c3ccccc3F)nc2c1)c1ncn[nH]1	none
Cc1cc(SCC(=O)N/N=C/c2ccc(O)c(O)c2O)c(C)cc1Br	LYP inh 2 57
COc1ccc(C(=O)Nc2ccc(-c3ccc(NC(=O)c4ccc(OC)cc4)c(OC)c3)cc2OC)cc1	GALR2 agonist 6.2 (no result: S1P2 blocker, S1P2 ag, LYP inh 2, PTPN22 act)
Cc1c(-c2cccc(NC(=O)c3cccs3)c2)nc2ncccn12	none (no result: S1P2 blocker, S1P2 ag, LYP inh 2, PTPN22 act)
